High-throughput results deposited in PubChem by National Center for Advancing Translational Sciences (NCATS).
LDHA inh: LDHA (human) enzyme inhibition; purified LDHA, NADH/diaphorase-resazurin fluorescence; stronger effect = lower value; activity change, % (values are at about 110 or 230 µM); hit rate 0.15% among 480,000; in the data active = activity change below about -30%; inconclusive = mostly about -25% to -30%;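 also: plate controls were DMSO wells for no effect and wells without enzyme for full effect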
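Human LDH5 at 2 nM final in Tris HCl pH 7.4 with 0.06 mM NADH and 0.2 mM pyruvate, reacted 5 minutes at room temperature. Remaining NADH coupled via diaphorase/resazurin; resorufin fluorescence read at 0 and 20 minutes, normalized to enzyme-free and DMSO wells.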
Vif-APOBEC3G blk: inhibitors of Vif-APOBEC3G interaction. Q9HC16. HeLa A3G-eYFP + Vif (tagged APOBEC3G with the HIV-1 protein that degrades it), YFP fluorescence, overnight. Potency, µM (top dose mostly 46.1 µM), inactives show at the top dose activity, negative = active, actives largely listed as inhibitors. hit rate 0.076% among 410,000; also: potency is read from the fitted curve at half-maximal effect; % is scaled to controls: 0 for no effect and ±100 for the full control effect; nearly all actives have a fitted effect of over 60% in size
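HeLa cells stably expressing Vif and C-terminally eYFP-tagged A3G, seeded overnight at 37 deg C, then exposed to compound by pintool overnight at 37 deg C. Rise in yellow fluorescence (Ex 488/Em 500-530, Acumen) marks blocked Vif-driven A3G degradation.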
Vif-APOBEC3F blk: Vif-A3F binding inhibition | Potency, µM (series often up to 46.1 µM), without a hit: top-dose activity, negative = active | hit rate 0.2% among 390,000 | HeLa A3F-eYFP + Vif (tagged APOBEC3F with the HIV-1 protein that degrades it), YFP fluorescence increase; also: potency is read from the fitted curve at half-maximal effect; % of control where 0% means no effect; nearly all actives have a fitted effect of over 65% in size
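HeLa cells stably expressing Vif plus C-terminally eYFP-tagged A3F were seeded, incubated overnight at 37 deg C, dosed with compound, incubated overnight again at 37 deg C. Yellow fluorescence (Ex 488/Em 500-530) reported blocked Vif-mediated A3F-eYFP degradation.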
IDH1 R132H inh: blocks human mutant IDH1 R132H enzyme; Potency, µM (doses to about 76.6 µM), for inactives: at the highest dose activity change, negative = inhibition, hits mostly inhibitors; hit rate 0.093% among 390,000; IDH1-R132H enzyme, NADPH consumption, diaphorase/resazurin fluorescence; O75874; AID 602179; also: potency is read from the fitted curve at half-maximal effect; % is scaled to controls: 0 for no effect and ±100 for the full control effect; nearly all actives have a fitted effect of over 65% in size
Target sequence (O75874 whole entry R132H, stated change not applied): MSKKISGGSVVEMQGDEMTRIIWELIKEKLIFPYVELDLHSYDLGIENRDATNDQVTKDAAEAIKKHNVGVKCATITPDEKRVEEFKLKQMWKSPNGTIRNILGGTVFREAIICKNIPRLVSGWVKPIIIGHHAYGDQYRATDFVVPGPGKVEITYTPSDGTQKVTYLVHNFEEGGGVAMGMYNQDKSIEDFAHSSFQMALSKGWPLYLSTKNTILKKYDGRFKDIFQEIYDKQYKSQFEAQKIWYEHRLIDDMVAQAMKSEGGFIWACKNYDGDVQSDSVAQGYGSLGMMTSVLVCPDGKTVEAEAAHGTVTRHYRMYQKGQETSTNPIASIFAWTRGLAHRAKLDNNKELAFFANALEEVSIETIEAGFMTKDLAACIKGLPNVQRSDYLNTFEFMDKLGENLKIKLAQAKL
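IDH1-R132H (0.5 ug/mL dispensed) in pH 7.5 Tris buffer was preincubated 30 min with compound, then given a substrate mix of 0.016 mM NADPH and 2 mM alpha-KG for 80 min at room temperature; remaining NADPH was read by diaphorase/resazurin fluorescence.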
Pin1 inh: human Pin1 inhibition. Potency, µM (top dose mostly 115 µM), for inactives: at the highest dose activity, negative = inhibition, hits mostly inhibitors. Q13526. Pin1 FP peptide displacement, HiFluor488, 10 min. hit rate 0.009% among 390,000; active = well fitted inhibition curve with a large enough effect in the polarisation, with a control signal flat, not every such curve was filed as active; inconclusive = small, poorly fitted or top-dose-only effect, or effect the other way, or a change in a side signal; inactive = no such curve, though single readings can be large or run the other way; the % refers to the polarisation; also: potency is read from the fitted curve at half-maximal effect; % is scaled to controls: 0 for no effect and ±100 for the full control effect
Target sequence (Q13526 whole entry, looked up): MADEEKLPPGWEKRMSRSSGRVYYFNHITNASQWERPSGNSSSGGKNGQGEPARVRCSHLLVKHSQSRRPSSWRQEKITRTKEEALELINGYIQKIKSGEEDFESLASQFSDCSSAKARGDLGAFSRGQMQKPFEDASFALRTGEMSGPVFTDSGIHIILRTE
Tb PGK inh: blocks T. brucei phosphoglycerate kinase; P07378; PGK/GAPDH coupled, Kinase-Glo luminescence, 60 min; Potency, µM (highest dose often 57.5 µM), for the others: at the top dose activity change, negative = inhibition, hits mostly inhibitors; hit rate 0.043% among 380,000; also: potency is read from the fitted curve at half-maximal effect; % is scaled to controls: 0 for no effect and ±100 for the full control effect; nearly all actives have a fitted effect of over 60% in size
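Luminescent ATP detection (Kinase-Glo Plus) follows a 60-minute room-temperature incubation, with wells lacking PGK as controls. Buffer: 100 mM TEA (pH 7.6), 5 mM MgCl2, 0.01% Tween-20. Coupling enzyme GAPDH (100 nM final) supplies unstable 1,3-BPG in-well.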
Resorufin autofl: autofluorescence interference, mutant IDH1 hit counter-screen; shares compounds with IDH1 R132H inh; Resorufin detection reagent fluorescence interference, cell-free; inhibition of signal, % at 51.2 µM; 750 tested, under 10 active;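 also: 0% = wells with normal resorufin and full inhibition = wells lacking resorufin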
IDH1 WT: wild-type IDH1 (human) inhibition counterscreen; Potency, µM (top dose mostly 115 µM), without a hit: at the top dose activity change, negative = inhibition, usual class: inhibitors; hit rate 9% among 750; shares compounds with IDH1 R132H inh; WT IDH1 enzyme, NADPH diaphorase/resazurin fluorescence; AID 623995;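 also: potency is read from the fitted curve at half-maximal effect; 0% = full WT IDH1 enzyme control and full inhibition = no enzyme wells; nearly all actives have a fitted effect of over 55% in size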
Target sequence (O75874 whole entry, looked up): as the sequence (O75874 whole entry R132H, stated change not applied) above, with H132R counted along it
IDH1 R132H conf: inhibits human mutant IDH1 enzyme in cherrypick confirmation | hit rate 83% among 750 | shares compounds with IDH1 R132H inh | IDH1 R132H enzyme, NADPH diaphorase/resazurin fluorescence | AID 624002 | Potency, µM (highest dose often 76.6 µM), for inactives: top-dose activity change, negative = inhibition, actives largely listed as inhibitors; also: potency is read from the fitted curve at half-maximal effect; nearly all actives have a fitted effect of over 50% in size
* marks the source's active call; other numbers are inactive results; i = inactive; ? = inconclusive; . = not tested or not shown. A selection: hits, their analogues and other compounds. The true share with any hit is near 0.49%. Unless noted, calls follow the shape of the dose curve; as a rule, active = well fitted curve in the direction sought with a large enough effect; inconclusive = small, poorly fitted or top-dose-only effect, or another doubt; inactive = no such curve, though single readings can be large; an effect the other way counts as inactive or inconclusive.

SMILES	LDHA inh	Vif-APOBEC3G blk	Vif-APOBEC3F blk	IDH1 R132H inh	Pin1 inh	Tb PGK inh	Resorufin autofl	IDH1 WT	IDH1 R132H conf
CCOc1ccc(-n2c(=S)sc3c(=O)[nH]c(SCC(=O)NC(C)CC)nc32)cc1 (configuration not stated)	-2.0	0.2%	-0.6%	36.9µM*	-4.5%	1.5%	0.0	8.91µM*	31.6µM*
CCOC(=O)C1=C(C)OC2(O)c3ccccc3C(=O)C12O (configuration not stated)	2.5	-11.9%	10.9%	?	.	-8.6%	2.6	23.8%	?
CCCCOC(=O)CSC1=C(C#N)C(c2ccccc2OC)C(C#N)C(=O)N1 (configuration not stated)	-5.9	0.6%	3.2%	?	1.0%	-3.3%	-1.4	63.5%	44.7µM*
CC(=O)c1ccc(N(C(=O)CNC(=O)c2ccco2)C(C(=O)NC2CCCC2)c2ccco2)cc1 (configuration not stated)	-8.3	-0.3%	-4.4%	-5.9%	-0.1%	0.7%	.	.	.
COC(=O)C1=CC(C(=O)c2cccs2)=NN(c2ccc(OC)cc2)C1C(=O)OC (configuration not stated)	-3.4	-9.5%	4.7%	?	?	3.8%	2.5	0.7%	-3.6%
CCOc1cc(/C=C2/C(=O)ON=C2C)ccc1OCc1ccccc1F	-3.4	-24.4%	-11.9%	20.7µM*	-10.1%	-3.8%	2.2	?	28.2µM*
CC(=O)c1ccc(N2CCN(C(=O)CCc3ncc(-c4ccc(F)cc4)o3)CC2)c(F)c1	2.4	.	.	.	.	.	.	.	.
C=CCc1cc(/C=C2/NC(=O)NC2=O)cc(OCC)c1OCc1ccc(C(=O)O)cc1	-10.3	.	.	.	.	.	.	.	.
O=C1CCSC2(C(=O)N(Cc3ccc(F)cc3)c3ccccc32)N1c1ccc(Cl)cc1 (configuration not stated)	3.6	-2.7%	-8.2%	?	1.0%	11.2%	-8.3	-14.6%	20µM*
Cc1ccc(NC(=O)c2ccc(-n3cccn3)c([N+](=O)[O-])c2)cc1	-8.3	0.8%	12.6%	19.1%	-8.9%	-4.2%	.	.	.
COc1cccc(C2c3c(-c4ccccc4O)n[nH]c3C(=O)N2Cc2ccco2)c1 (configuration not stated)	-0.6	-21.3%	0.0%	52.1µM*	9.4%	-8.9%	0.4	-4.7%	39.8µM*
Cc1ccc2nc(-c3ccc(C)o3)c(NC3CCCC3)n2c1	-3.0	.	.	.	-1.1%	.	.	.	.
OCCN(CCO)c1ccc(C(c2ccccc2Cl)c2ccc(N(CCO)CCO)cc2Cl)c(Cl)c1	2.8	-8.5%	-2.6%	18.5µM*	-6.1%	-8.9%	5.4	39.8µM*	12.6µM*
Cc1cccc(C)c1N1C(=O)CC(N2CCN(S(=O)(=O)c3ccccc3F)CC2)C1=O (configuration not stated)	-0.2	-0.6%	-7.5%	-0.1%	0.7%	-6.9%	.	.	.
Cc1cc(C(C)(C)C)cc(C)c1S(=O)(=O)N1CCN(Cc2nc3ccccc3c(=O)[nH]2)CC1	2.9	.	.	.	.	.	.	.	.
CCOC(=O)c1cc(NC(=O)c2ccc(Cl)c(Cl)c2)ccc1N1CCOCC1	2.0	.	.	.	.	.	.	.	.
Cc1ccc(NC(=O)CC(=O)Nc2ccc(C)c(C)c2)cc1C	-6.6	4.9%	18.7%	-6.2%	20.5%	-9.0%	.	.	.
